# This is a sample that favours compounds with a hit; in the whole collection about 21% have one here.
# TDP1 cell CPT – growth inhibition of DT40 Tdp1-/-;hTDP1 cells with camptothecin (screen for TDP1 inhibitors); chicken DT40 Tdp1-/-;hTDP1 cells + 20 nM CPT, ATP luminescence, 48 h; Potency, µM (highest dose often 46.2 µM), for the others: at the highest dose activity change, negative = growth inhibition, most hits filed as inhibitors; 420,000 compounds, 12% hits; AID 686979; note: potency is the fitted concentration of half-maximal effect; nearly all actives have a fitted effect of over 55% in size
#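 Chicken DT40 Tdp1-/- cells complemented with human TDP1, 400 cells/well, exposed to compounds plus 20 nM camptothecin for at least 48 h at 37 C; viability read as ATP content by CellTiter-Glo luminescence.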
# VP16 counter – Gal4-VP16 reporter inhibition counter-screen | 310,000 compounds, 3.5% hits | AID 2546 | Potency, µM (top dose mostly 53.6 µM), without a hit: top-dose activity, negative = inhibition, hits mostly inhibitors | Drosophila S2 Gal4-VP16 UAS-luciferase, luminescence, 20 h;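 note: Gal4-VP16 expression switched on by copper sulfate through the metallothionein promoter; potency is the fitted concentration of half-maximal effect; nearly all actives have a fitted effect of over 50% in size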
# ELG1 repair inh – blocks ELG1-dependent DNA repair in HEK293T cells. HEK293T ELG1-luciferase reporter, luminescence, 16 h; DNA damage induced by 5-fluorouridine. Potency, µM (highest dose often 46.1 µM), without a hit: at the top dose activity change, negative = inhibition, usual class: inhibitors. 330,000 compounds, 2.3% hits; note: potency is the fitted concentration of half-maximal effect; nearly all actives have a fitted effect of over 55% in size
#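 Reporter activity after DNA damage by 5-fluorouridine is monitored. Compound-treated cells incubate 16 hr at 37 °C, then ONE-Glo is added for 30 min before luminescence reading.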
# IL1B secr inh – inflammasome signaling inhibition, IL-1 beta readout | THP-1 LPS/ATP IL-1B secretion, AlphaLISA, 16 h; active compounds read low | activity change, % at 57.5 µM | 360,000 compounds, 4.7% hits; in the data active = activity change below about -50%; inconclusive = mostly about -30% to -49%
#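 THP-1 cells pretreated 1 hr with compounds (up to 57.5 uM final), then stimulated with LPS (250 ng/mL final) plus ATP (1.25 mM final); secreted IL-1B measured by AlphaLISA after 16 hr, decreased signal indicating inhibition.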
# TDP1 cell noCPT – qHTS for Inhibitors of human tyrosyl-DNA phosphodiesterase 1 (TDP1): qHTS in cells in absence of CPT; Potency, µM (series often up to 46.2 µM), inactives show top-dose activity change, negative = growth inhibition, usual class: inhibitors; DT40 Tdp1-/- hTDP1 cells, no CPT, ATP luminescence, 48 h; 420,000 compounds, 15% hits; note: potency is the fitted concentration of half-maximal effect; nearly all actives have a fitted effect of over 55% in size
#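 Growth kinetics read by CellTiter-Glo luminescence after ≥48 hr at 37 °C. Cells: DT40 Tdp1-/- stably carrying human TDP1, 400 per well, compound exposure in the absence of CPT (DMSO vehicle).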
# RORgamma inh – ROR gamma (mouse) transcription inhibition | 310,000 compounds, 5.4% hits | Potency, µM (series often up to 53.6 µM), without a hit: at the top dose activity change, negative = inhibition, hits mostly inhibitors | P51450 | Drosophila S2 Gal4-RORgamma UAS-luciferase reporter, 20 h; note: potency is the fitted concentration of half-maximal effect; nearly all actives have a fitted effect of over 60% in size
# Target sequence (P51450 whole entry, looked up, the tested form may be a part): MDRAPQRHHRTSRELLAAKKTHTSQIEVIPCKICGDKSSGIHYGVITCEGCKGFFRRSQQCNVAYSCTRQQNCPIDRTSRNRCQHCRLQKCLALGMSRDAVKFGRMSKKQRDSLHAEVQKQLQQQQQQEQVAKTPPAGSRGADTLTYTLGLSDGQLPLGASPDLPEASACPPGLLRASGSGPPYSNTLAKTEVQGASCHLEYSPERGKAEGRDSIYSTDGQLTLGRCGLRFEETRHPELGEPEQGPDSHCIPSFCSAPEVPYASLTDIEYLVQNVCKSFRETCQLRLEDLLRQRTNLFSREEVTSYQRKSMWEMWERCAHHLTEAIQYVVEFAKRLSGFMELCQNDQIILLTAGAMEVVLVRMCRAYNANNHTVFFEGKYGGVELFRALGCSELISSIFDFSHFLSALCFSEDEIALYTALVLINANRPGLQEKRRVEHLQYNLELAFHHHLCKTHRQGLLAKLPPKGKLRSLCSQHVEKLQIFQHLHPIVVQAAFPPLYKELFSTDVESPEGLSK
#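 Stably transfected Drosophila Schneider cells are the test system, with ROR gamma fused to Gal4 and luciferase under UAS control; luminescence is read after 20 hr of 700 uM copper sulfate induction at ambient temperature.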
# Active calls of the source: *; ? = inconclusive; . = no result shown; [ ] = another dose, or the depositor's remark. Unless noted, calls come from the whole dose curve; as a rule, active = well fitted curve in the direction sought with a large enough effect; inconclusive = small, poorly fitted or top-dose-only effect, or another doubt; inactive = no such curve, though single readings can be large; an effect the other way counts as inactive or inconclusive. % is set by controls: 0 for no effect and ±100 for the full control effect.
SMILES,TDP1 cell CPT,VP16 counter,ELG1 repair inh,IL1B secr inh,TDP1 cell noCPT,RORgamma inh
Cc1cccc(Nc2nc(N)c([N+](=O)[O-])c(NCCO)n2)c1,?,7%,-3%,21,?,22%
COc1ccc(Nc2nc(NCc3ccco3)nc(N/N=C/c3ccccc3)n2)cc1,?,-18%,2.6µM*,-4,?,10%
CCOC(=O)c1c(CSc2ccccc2)n(C)c2ccc(O)c(CN3CCN(C)CC3)c12,?,0%,?,0,?,-7%
O=C(Nc1c(Cl)cc(Cl)cc1C(=O)NCc1cccnc1)c1ccc(Cl)cc1Cl,-22%,0%,?,27,?,-4%
COc1ccc(-c2ccc(CN3C(C(C)C)C(=O)N(Cc4cn(Cc5ccco5)nn4)CCS3(=O)=O)cc2)cn1 (stereo not drawn),18µM*,.,.,-25,21µM*,.
N#Cc1ccccc1-c1ccc2ncnc(NCc3cccs3)c2c1,?,-12%,.,.,?,?
COc1ccc(C)cc1Nc1nc(N)c2cc(OC)c(OC)cc2n1,4.6µM*,?,5%,-92*,23µM*,?
COc1ccc(CNC(=O)C2CCCN2C)cc1OC (stereo not drawn),-9%,1%,-2%,6,18%,3%
NC(=O)C1CCN(C2=C(NS(=O)(=O)c3ccc(Cl)cc3)C(=O)c3ccccc3C2=O)CC1,16µM*,-17%,?,-8,?,-7%
CCc1nc2ccc(C(=O)NCCCN3CCCC3=O)cn2c1N(C)C(=O)Nc1ccccc1OC,-2%,.,.,16,17%,.
COc1ccc(C(=O)C(C)OC(=O)c2cccc(S(=O)(=O)Nc3cc(Cl)c(OC)cc3OC)c2)cc1 (stereo not drawn),23µM*,-17%,-4%,-6,21µM*,?
CCN(CC)C(=S)SC1=CCS(=O)(=O)C1,24%,-1%,?,-3,-6%,-29%
O=C(Nc1ccccc1)Nc1nnc(-c2ccccc2)o1,29µM*,-2%,0%,-102*,?,43%
CN(CC(=O)Nc1ccc(Cl)c(C(F)(F)F)c1)CC(=O)NC1CCCCC1,16µM*,.,-16%,-7,?,.
O=C(Nc1ccccc1C(=O)OCc1cc(=O)n2nc(C3CC3)sc2n1)c1cccc(Cl)c1,-10%,.,.,.,-12%,.
O=C(O)C1CCCCC1C(=O)Nc1ccc(S(=O)(=O)N2CCCCCC2)cc1 (stereo not drawn),-19%,4%,1%,-6,-16%,2%
CC(O)C1CCC2C3CCC4CC(O)CCC4(C)C3CCC12C (stereo not drawn),.,-4%,.,.,.,-4%[10 µM]
CCCNC(=O)C1(C)CCN(C(=O)c2cc(F)cc(F)c2)C1 (stereo not drawn),-3%,.,.,16,6%,.
COc1ccc(-c2nc3n(n2)C(c2ccc(OC)cc2)C(C(=O)Nc2cccnc2)=C(C)N3)cc1 (stereo not drawn),-11%,.,.,.,-15%,.
COCCn1c(CCC(=O)Nc2ccc(OC)c(OC)c2)nc2cccnc21,-4%,.,.,.,-25%,.
CCc1ccc(C(O)c2ncc(-c3cccc(C)c3)[nH]2)cc1 (stereo not drawn),?,.,.,-13,?,.
CCOC(=O)c1ccc(N2C(=O)c3n[nH]c(C)c3C2c2ccccc2OC)cc1 (stereo not drawn),16µM*,.,.,.,18µM*,.
Cc1c(CCOC(=O)c2cc([N+](=O)[O-])cc([N+](=O)[O-])c2)sc[n+]1CC(=O)c1ccccc1,-25%,?,-1%,7,0%,-27%
Cc1cc(=O)oc2cc(OCC(=O)N/N=C/c3cc([N+](=O)[O-])ccc3O)ccc12,?,2.2µM*,?,0,?,1.3µM*
CC(=O)NCCNc1nc2cc(-c3cccc(Cl)c3)sc2c(=O)n1C,-1%,.,.,-13,-22%,.
SMILES,TDP1 cell CPT,VP16 counter,ELG1 repair inh,IL1B secr inh,TDP1 cell noCPT,RORgamma inh
CCCNC(=O)c1ccc(N2CCC3(CC2)CC(c2cccc(Br)c2)=NO3)c(NC(=O)c2ccc(Br)cc2)c1,-15%,.,-26%,-24,-16%,.
COc1cc(C2c3cc4c(cc3OC(NNC(N)=S)C2C)OCO4)cc(OC)c1OC (stereo not drawn),1.3µM*,.,.,?,0.92µM*,.
O=C(Nc1ccc(Br)cc1F)C(NS(=O)(=O)c1cccc2nsnc12)c1ccccc1 (stereo not drawn),-9%,.,.,.,-8%,.
O=S(=O)(Nc1cccc(-c2ccc(N3CCOCC3)nn2)c1)c1ccc(F)cc1F,-25%,.,.,.,-20%,.
COc1ccc(NC2=C(NCCO)C(=O)c3ccccc3C2=O)cc1,12µM*,3%,?,11,15µM*,-7%
CC(=O)NCc1ccc(S(=O)(=O)N2CCN(S(=O)(=O)c3ccc4ccccc4c3)CC2)cc1,12%,.,-13%,-4,-6%,.
COc1ccc(-c2cc3nc(NCC4CCCCC4)n(C)c(=O)c3s2)cc1OC,?,.,.,13,?,.
CCN(C(=O)c1ccc(C(C)(C)C)cc1)c1nnc(Cn2nnc3ccccc32)s1,7.3µM*,5.6µM*,4.1µM*,-15,8.2µM*,?
O=C(NNC(=O)c1ccccc1-n1cccc1)c1ccc(Cl)cc1Cl,-8%,1%,2%,-1,-11%,-21%
O=C(CSc1nc2ccccc2c(=O)n1-c1ccccc1)N1CCc2ccccc2C1,26µM*,?,?,-16,16µM*,?
CN(Cc1ccccc1)C(=O)C1CCCN(Cc2ccc(Cl)cc2)C1 (stereo not drawn),-95%,-1%,?,?,26µM*,24%
Cc1nc2nncn2c(Nc2ccc(F)cc2)c1C,16µM*,.,.,.,9.2µM*,.
COc1ccc(/C=C2\SC(=S)N(CCC(=O)N3CCOCC3)C2=O)cc1,?,-11%,1%,-66*,?,-22%
CC1CCN(C(=O)/C=C/c2ccc(C(C)(C)C)cc2)CC1,?,-1%,?,-14,21µM*,?
COc1cccc(Nc2ncc3nc(-c4ccccc4)c(=O)n(C[C@H]4CCCO4)c3n2)c1,-4%,-28%,.,.,?,9%
CSc1ccc(CSCC(=O)N2CCN(S(=O)(=O)c3ccc(C)cc3C)CC2)cc1,26µM*,.,10µM*,-29,?,.

# Screens (PubChem BioAssay)
